Measured values from PubChem BioAssay (Tox21).
Inconclusive results are not listed. Activity calls are given as the source filed them. Unless noted, calls follow the shape of the full dose curve.

Tests used:
[1] = qHTS assay to identify small molecule agonists of the sonic hedgehog signaling (Shh) pathway (AID 1259368);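 also: NIH/3T3-derived 3T3Gli1-Luc cells carrying a stable Gli1-driven firefly luciferase reporter; series mostly up to about 92 µM; nearly all actives have a fitted effect of over 15% in size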
Method in brief: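 Quantitative high-throughput format using a Gli1-driven firefly luciferase reporter line derived from NIH/3T3 cells. After a 24 hr compound treatment at 37 C and 5% CO2, luminescence reported Gli1 response element activity.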

[2] = qHTS assay to identify small molecule antagonists of the sonic hedgehog signaling (Shh) pathway (AID 1259369); also: nearly all actives have a fitted effect of over 45% in size; also: potency is read from the fitted curve at half-maximal effect
Method in brief: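 Stable Gli1-Luc reporter NIH/3T3 clone; quantitative HTS in stimulated mode with conditioned medium. Luminescence measured after 24hr compound treatment at 37 C.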

[3] = target: Estrogen receptor beta (Homo sapiens) (UniProt Q92731); assay: qHTS assay to identify small molecule agonists of the estrogen receptor beta (ER-beta) signaling pathway (AID 1259377; active = well fitted activation curve with a large enough effect in the signal ratio in the repeat runs, not every such curve was filed as active; the % refers to the signal ratio)
Sequence of Estrogen receptor beta (Homo sapiens) (Q92731 whole entry, looked up): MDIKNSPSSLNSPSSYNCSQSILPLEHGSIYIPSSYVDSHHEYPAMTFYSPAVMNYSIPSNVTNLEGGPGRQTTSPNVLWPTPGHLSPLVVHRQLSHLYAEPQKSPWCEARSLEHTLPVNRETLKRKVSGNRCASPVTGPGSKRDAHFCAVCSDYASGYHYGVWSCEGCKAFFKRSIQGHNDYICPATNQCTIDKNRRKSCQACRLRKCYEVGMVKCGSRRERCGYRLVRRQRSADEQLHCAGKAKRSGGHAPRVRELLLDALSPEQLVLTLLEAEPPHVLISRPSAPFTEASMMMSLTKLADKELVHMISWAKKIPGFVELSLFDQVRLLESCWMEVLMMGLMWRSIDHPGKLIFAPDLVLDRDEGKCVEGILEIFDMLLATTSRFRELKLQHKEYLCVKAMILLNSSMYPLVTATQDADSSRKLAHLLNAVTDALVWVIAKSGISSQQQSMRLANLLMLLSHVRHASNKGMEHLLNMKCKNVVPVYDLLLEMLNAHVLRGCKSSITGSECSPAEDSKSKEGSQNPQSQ
Method in brief: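 HEK293T ER-beta-UAS-bla; 2% charcoal-stripped FBS; cells pre-incubated 6 hr, compound 16 hr, 37C/5% CO2; LiveBLAzer B/G FRET substrate 2 h RT; fluorescence intensity read.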

[4] = target: Estrogen receptor beta (Homo sapiens) (UniProt Q92731); assay: qHTS assay to identify small molecule antagonists of the estrogen receptor beta (ER-beta) signaling pathway (AID 1259378; active = well fitted inhibition curve with a large enough effect in the signal ratio in the repeat runs, not every such curve was filed as active; the % refers to the signal ratio)
Method in brief: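 ER-beta-UAS-bla HEK293T (GripTite) cells in 2% charcoal-stripped FBS medium were preincubated 6 hr at 37C, dosed with compound, then stimulated with 1 nM E2 (final) for 16 hr; beta-lactamase reporter read by B/G FRET fluorescence after 2 hr substrate loading.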

[5] = qHTS assay to identify small molecule agonists of the androgen receptor (AR) signaling pathway in the presence of an antagonist - cell viability counter screen (AID 1259379; active = well fitted curve in the direction sought with a large enough effect in the repeat runs; an effect the other way counts as inactive or inconclusive;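 also: MDA-kb2 human breast cancer cells carrying an MMTV luciferase reporter; series mostly up to about 92 µM; nearly all actives have a fitted effect of over 25% in size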)
Method in brief: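 Nilutamide-containing (3.0uM final) MDA-kb2 cultures, 3,000 cells/well, were treated with compounds across 15 concentrations. After 16 hr at 37C with no CO2, cell viability was determined by CellTiter-Fluor fluorescence in the luciferase assay wells.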

[6] = qHTS assay to identify small molecule agonists of the estrogen receptor beta (ER-beta) signaling pathway - cell viability counter screen (AID 1259380; active = well fitted curve in the direction sought with a large enough effect in the repeat runs; an effect the other way counts as inactive or inconclusive; also: nearly all actives have a fitted effect of over 30% in size)
Method in brief: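 Steps: plate ER-beta-UAS-bla HEK293T cells, rest 6 hr; add compounds in DMSO; incubate 16 hr at 37C, 5% CO2; add FRET substrate 2 hr; add CellTiter-Glo, wait 30 min at room temperature; read luminescence.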

[7] = qHTS assay to identify small molecule antagonists of the estrogen receptor beta (ER-beta) signaling pathway - cell viability counter screen (AID 1259382; active = well fitted curve in the direction sought with a large enough effect in the repeat runs; an effect the other way counts as inactive or inconclusive; also: series mostly up to about 92 µM; nearly all actives have a fitted effect of over 55% in size)
Method in brief: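 Viability is scored by CellTiter-Glo luminescence (30 min, room temperature) in ER-beta-UAS-bla HEK293T wells already read for reporter fluorescence. Compound exposure lasts 16 hr at 37C alongside 1nM 17-beta-estradiol in charcoal-stripped serum medium.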

[8] = qHTS assay to identify small molecule agonists or antagonists of the thyroid stimulating hormone receptor (TSHR) signaling pathway - wild type cell line counter screen (AID 1259384)
Method in brief: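 Wild-type HEK293 cells were plated 18 h at 37 C/5% CO2, pin-dosed with compound plus Ro20-1724 medium, held 30 min at room temperature, then given cAMP-d2 and anti-cAMP-cryptate; fluorescence was read after 1 h. Fifteen concentrations, triplicate.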

[9] = target: Estrogen receptor (Homo sapiens) (UniProt P03372); assay: qHTS assay to identify small molecule agonists of the estrogen receptor alpha (ER-alpha) signaling pathway in the presence of an antagonist (AID 1259383); also: top concentration of the series differs between compounds; nearly all actives have a fitted effect of over 15% in size
Sequence of Estrogen receptor (Homo sapiens) (P03372 whole entry, looked up): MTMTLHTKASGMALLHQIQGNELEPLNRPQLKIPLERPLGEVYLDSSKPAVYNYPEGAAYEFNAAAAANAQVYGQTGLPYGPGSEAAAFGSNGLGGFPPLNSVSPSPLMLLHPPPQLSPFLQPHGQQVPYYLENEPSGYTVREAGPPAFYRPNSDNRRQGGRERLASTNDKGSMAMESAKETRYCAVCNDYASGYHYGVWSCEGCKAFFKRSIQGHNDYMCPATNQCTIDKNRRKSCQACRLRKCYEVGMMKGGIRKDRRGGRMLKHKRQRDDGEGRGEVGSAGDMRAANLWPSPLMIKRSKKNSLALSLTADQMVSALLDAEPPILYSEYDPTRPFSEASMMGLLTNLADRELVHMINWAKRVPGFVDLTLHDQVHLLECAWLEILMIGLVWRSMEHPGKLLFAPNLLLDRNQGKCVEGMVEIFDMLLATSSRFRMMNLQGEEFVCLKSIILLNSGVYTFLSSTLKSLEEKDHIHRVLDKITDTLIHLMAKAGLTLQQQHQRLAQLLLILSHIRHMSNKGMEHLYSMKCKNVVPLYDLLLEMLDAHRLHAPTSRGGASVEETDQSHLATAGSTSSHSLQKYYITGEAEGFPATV
Method in brief: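 Readout was ERE-driven luciferase luminescence in VM7Luc4E2 cells, which express full-length ER-alpha endogenously. Compounds were tested at 15 concentrations for 22hr alongside 10.0nM ICI-182,780 (final concentration).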

[10] = target: Androgen receptor (Homo sapiens) (UniProt P10275); assay: qHTS assay to identify small molecule agonists of the androgen receptor (AR) signaling pathway in the presence of an antagonist (AID 1259381); also: nearly all actives have a fitted effect of over 15% in size
Sequence of Androgen receptor (Homo sapiens) (P10275 whole entry, looked up): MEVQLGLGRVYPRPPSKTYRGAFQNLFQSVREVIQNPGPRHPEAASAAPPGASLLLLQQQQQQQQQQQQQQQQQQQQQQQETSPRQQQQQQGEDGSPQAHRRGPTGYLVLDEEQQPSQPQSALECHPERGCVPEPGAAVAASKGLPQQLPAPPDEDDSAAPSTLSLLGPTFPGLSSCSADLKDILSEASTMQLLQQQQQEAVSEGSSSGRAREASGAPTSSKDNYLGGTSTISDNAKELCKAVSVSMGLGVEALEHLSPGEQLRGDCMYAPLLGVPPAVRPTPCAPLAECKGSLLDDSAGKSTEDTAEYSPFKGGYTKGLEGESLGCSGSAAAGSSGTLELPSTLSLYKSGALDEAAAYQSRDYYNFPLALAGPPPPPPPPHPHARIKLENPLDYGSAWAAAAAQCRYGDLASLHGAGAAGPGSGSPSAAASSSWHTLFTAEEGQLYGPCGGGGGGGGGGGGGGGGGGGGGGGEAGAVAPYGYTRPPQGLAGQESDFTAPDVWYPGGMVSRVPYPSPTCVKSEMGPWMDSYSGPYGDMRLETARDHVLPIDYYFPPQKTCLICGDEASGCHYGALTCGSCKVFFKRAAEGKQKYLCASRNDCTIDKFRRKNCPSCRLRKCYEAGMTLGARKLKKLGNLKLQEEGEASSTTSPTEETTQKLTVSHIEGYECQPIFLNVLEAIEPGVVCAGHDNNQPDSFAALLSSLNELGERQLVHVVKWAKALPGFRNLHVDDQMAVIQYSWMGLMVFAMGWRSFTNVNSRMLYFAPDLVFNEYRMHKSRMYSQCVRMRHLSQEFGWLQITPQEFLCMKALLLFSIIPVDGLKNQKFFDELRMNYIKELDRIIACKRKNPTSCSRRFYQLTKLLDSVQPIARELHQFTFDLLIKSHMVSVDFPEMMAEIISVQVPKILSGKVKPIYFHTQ
Method in brief: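 Reporter-gene luminescence from MDA-kb2 cells exposed 16hr at 37C (0% CO2) to 15-point compound titrations with 3.0uM final nilutamide as AR antagonist.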
% is scaled to controls: 0 for no effect and ±100 for the full control effect.

CC(C)[N+](C)(C)CC(O)COc1cccc2ccccc12 (configuration not stated)
inactive: Potency [1] | Potency [2] | outcome [3] | Potency [4] | Potency [5] | Potency [6] | Potency [7] | outcome [8]

C[C@H](O)C(=O)Nc1c(I)c(C(=O)NC(CO)CO)c(I)c(C(=O)NC(CO)CO)c1I
inactive: Potency [1] | Potency [2] | outcome [3] | Potency [4] | Potency [5] | Potency [6] | Potency [7] | Potency [9] | outcome [8]

CC1CCN(CCCC(=O)c2ccc(F)cc2)CC1
inactive: Potency [1] | Potency [2] | outcome [3] | Potency [4] | Potency [5] | Potency [6] | Potency [7] | Potency [9] | outcome [8]

CCCCCCC(CCCCCCCCCCC(=O)OCC(COC(C)=O)OC(C)=O)OC(C)=O (configuration not stated)
inactive: Potency [1] | outcome [3] | Potency [4] | Potency [5] | Potency [6] | Potency [7] | Potency [9] | outcome [8]
active: Potency [2] 1060 nM

CCN1CCN(c2cc3c(cc2F)c(=O)c(C(=O)O)cn3C2CC2)CC1
inactive: Potency [1] | Potency [2] | outcome [3] | Potency [4] | Potency [5] | Potency [6] | Potency [10] | Potency [7] | outcome [8]

CC1(C)SC(C)(C)SC(C)(C)S1
inactive: Potency [1] | Potency [2] | outcome [3] | Potency [4] | Potency [5] | Potency [6] | Potency [10] | Potency [7] | outcome [8]

COC(=O)CCCC(=O)O
inactive: Potency [1] | Potency [2] | outcome [3] | Potency [4] | Potency [5] | Potency [6] | Potency [7] | Potency [9] | outcome [8]

COc1cc(C)cc(O)c1
inactive: Potency [1] | Potency [2] | outcome [3] | Potency [4] | Potency [5] | Potency [6] | Potency [7]

CNC(=O)c1c(I)c(NC(=O)CCCCC(=O)Nc2c(I)c(C(=O)O)c(I)c(C(=O)NC)c2I)c(I)c(C(=O)O)c1I
inactive: Potency [1] | Potency [2] | outcome [3] | Potency [4] | Potency [5] | Potency [6] | Potency [7]

Cc1ccccc1C(=O)O
inactive: Potency [1] | Potency [2] | outcome [3] | Potency [4] | Potency [5] | Potency [6] | Potency [7]

OCCCCCCO
inactive: Potency [1] | Potency [2]

COc1ccc(COC=O)cc1
inactive: Potency [1] | Potency [2] | outcome [3] | Potency [4] | Potency [5] | Potency [6] | Potency [7] | Potency [9] | outcome [8]

CCN(CC)S(=O)(=O)c1ccc(C(=O)O)cc1
inactive: Potency [1] | Potency [2] | outcome [3] | Potency [4] | Potency [5] | Potency [6] | Potency [7] | outcome [8]

CC(C)COC(=O)C(C)C
inactive: Potency [1] | Potency [2] | outcome [3] | Potency [4] | Potency [5] | Potency [6] | Potency [7] | Potency [9] | outcome [8]

NCC[C@H](O)C(=O)N[C@@H]1C[C@H](N)[C@@H](O[C@H]2O[C@H](CN)[C@@H](O)[C@H](O)[C@H]2O)[C@H](O)[C@H]1O[C@H]1O[C@H](CO)[C@@H](O)[C@H](N)[C@H]1O
inactive: activity change [1] 0.203% [at 0.349 µM, stronger effect = higher value] | activity change, negative = inhibition [2] 22.5% [at 0.349 µM] | activation [3] 0.597% [at 0.348 µM] | activity, negative = inhibition [4] -5.02% [at 0.349 µM] | activity change, negative = cytotoxicity [5] 1.61% [at 0.35 µM] | activation [10] 0.148% [at 0.349 µM] | activity change, negative = cytotoxicity [7] 1.11% [at 0.349 µM] | activation [9] 1.1% [at 0.349 µM] | cAMP activity change [8] -0.997% [at 0.349 µM]

CCC(C)(C)C1CCC(OC)CC1 (configuration not stated)
inactive: Potency [1] | Potency [2] | outcome [3] | Potency [4] | Potency [5] | Potency [7] | outcome [8]

CC(C=O)Cc1ccc(C(C)C)cc1 (configuration not stated)
inactive: Potency [1] | Potency [2] | outcome [3] | Potency [4] | Potency [5] | Potency [6] | Potency [7] | outcome [8]

COCc1ccc(COC)cc1
inactive: Potency [1] | Potency [2] | outcome [3] | Potency [4] | Potency [5] | Potency [9]

CCCCc1ccc2cccc(S(=O)(=O)O)c2c1
inactive: Potency [1] | Potency [2] | outcome [3] | Potency [4] | Potency [5] | Potency [10] | outcome [8]

c1ccc(CCCc2ccccn2)cc1
inactive: Potency [1] | Potency [2] | outcome [3] | Potency [4] | Potency [5] | Potency [6] | Potency [7] | outcome [8]

FC(F)(F)C(F)(F)C(F)(F)C(F)(F)C(F)(F)C(F)(F)C(F)(F)C(F)(F)C(F)(F)C(F)(F)F
inactive: activity change [1] -0.701% [at 8.39 µM, stronger effect = higher value] | activity change, negative = inhibition [2] -15.5% [at 8.39 µM] | activation [3] -4.79% [at 8.39 µM] | activity, negative = inhibition [4] 3.92% [at 8.39 µM] | activity change, negative = cytotoxicity [5] 1.46% [at 8.39 µM] | activity change, negative = cytotoxicity [6] -0.929% [at 8.39 µM] | activity change, negative = cytotoxicity [7] -4.55% [at 8.39 µM] | cAMP activity change [8] 1.74% [at 8.39 µM]

CCCCCCCCCCCCCCC
inactive: Potency [1] | Potency [2] | outcome [3] | Potency [4] | Potency [5] | outcome [8]

COC(=O)c1ccc(C(=O)OC)c(C(=O)OC)c1
inactive: Potency [1] | Potency [2] | outcome [3] | Potency [4] | Potency [5] | Potency [7] | Potency [9] | outcome [8]

Cc1ccccc1Br
inactive: Potency [1] | Potency [2] | outcome [3] | Potency [4] | Potency [5] | Potency [6] | outcome [8]

CCCCCCCCCCCCCCCCCCOCC(O)CO (configuration not stated)
inactive: Potency [1] | Potency [2] | outcome [3] | Potency [4] | Potency [5] | Potency [7] | Potency [9] | outcome [8]

O=S(=O)(O)c1ccccc1O
inactive: Potency [1] | Potency [2] | outcome [3] | Potency [4] | Potency [5] | Potency [10] | Potency [7] | Potency [9] | outcome [8]
